According to PubChem BioAssay AID615 (Sanford-Burnham Center for Chemical Genomics, 2007):
Out of some 21,000 compounds screened, fewer than 10 were called active. Only a sample is shown. Values without a mark were called inactive.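 Rule for the calls: active = inhibition above 50% at the 20 µM single-dose screen; inactive = the rest.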

These compounds were tested against Alkaline phosphatase, tissue-nonspecific isozyme (Homo sapiens) (UniProt P05186) (assay: human TNAP enzyme inhibitors, primary screen, biochemical, colorimetric, p-nitrophenol readout (AID 615;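 note: 0% = DMSO only wells and 100% = 1 mM levamisole wells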)). Conditions: purified TNAP, pNPP hydrolysis, absorbance 405 nm; at 20 µM; stronger effect = higher value.
Alkaline phosphatase, tissue-nonspecific isozyme (Homo sapiens), sequence (P05186 whole entry, looked up): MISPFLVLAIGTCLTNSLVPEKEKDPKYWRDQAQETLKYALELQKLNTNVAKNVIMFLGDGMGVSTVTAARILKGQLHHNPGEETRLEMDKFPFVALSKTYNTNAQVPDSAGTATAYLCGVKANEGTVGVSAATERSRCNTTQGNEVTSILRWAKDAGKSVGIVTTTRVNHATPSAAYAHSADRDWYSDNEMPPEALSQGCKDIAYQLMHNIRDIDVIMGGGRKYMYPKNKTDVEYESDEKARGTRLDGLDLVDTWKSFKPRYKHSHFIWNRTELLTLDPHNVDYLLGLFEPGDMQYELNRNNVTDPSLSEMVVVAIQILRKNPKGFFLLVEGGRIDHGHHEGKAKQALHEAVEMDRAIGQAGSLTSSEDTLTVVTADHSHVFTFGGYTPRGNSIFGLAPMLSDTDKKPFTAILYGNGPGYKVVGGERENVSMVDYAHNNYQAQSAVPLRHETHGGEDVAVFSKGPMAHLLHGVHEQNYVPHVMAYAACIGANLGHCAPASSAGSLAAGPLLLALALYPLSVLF
Work on `CCOc1cccc(NC(=O)C2CCCN(S(=O)(=O)c3ccc(OC)cc3)C2)c1` (centres undefined) yielded an inhibition of -1.6%. In the case of `O=c1[nH]c(=O)n(Cc2ccco2)c2c1C(C(F)(F)F)(C(F)(F)F)N=C(c1ccco1)N2`, the inhibition is reported as 1.6%. `CCN(CC)C(=O)CSc1nnc(-c2ccc(S(=O)(=O)NCc3ccccc3Cl)cc2)o1` showed an inhibition of 3.4%. Compound `CCN(CC)CCN1C(=O)C(=O)/C(=C(/O)c2ccc(OC)c(OC)c2)C1c1ccccn1` (centres undefined) has an inhibition of -8.8%. `CCCOC(=O)C1=C(C)NC2=C(C(=O)C(C(=O)OC)C(C)C2)C1c1ccc(N(C)C)cc1` (centres undefined) gave an inhibition of 6.3%. Work on `COC(=O)c1cccc(NC(=O)CN2CCC(NC(=O)c3cc(OC)c(OC)c(OC)c3)CC2)c1` yielded an inhibition of 4.5%. For `Cn1nnnc1SCC(=O)N1CCN(Cc2ccccc2)CC1`, the inhibition was 3.1%. With `CCn1c(Cc2ccccc2)nnc1SCc1nc2ccccc2c(=O)[nH]1` the inhibition was 2.9%. `c1ccc(-n2ncc3c(N4CCCC4)ncnc32)cc1` was tested, and the inhibition was 4.2%. For `CC1(C)C2CCC1(C)C(OC(=O)CCn1ccnc1)C2` (centres undefined), the inhibition was 3.3%. For `Cc1cc(NC(=O)CCC(=O)N(c2cccc(F)c2)C(C(=O)NC2CCCC2)c2ccncc2)no1` (centres undefined), the inhibition was 2.9%. Work on `CCn1c(SCC(=O)c2ccc(Cl)s2)nnc1-c1cccs1` yielded an inhibition of 3.7%. For `COc1ccc2[nH]c3ccc(OC)cc3c2c1`, the inhibition was 6.8%. `O=C(NCCN1CCOCC1)c1c(F)c(F)c(F)c(F)c1F` gave an inhibition of -0.8%. For `CCOC(=O)c1ccc(N2C(=O)CC(Sc3nc(O)c(CC)c(=O)[nH]3)C2=O)cc1` (centres undefined), the inhibition was -2.3%. `CC(C)c1nc(N2CCOCC2)c(C#N)c2c1COC(C)(C)C2` was tested, and the inhibition was -4.2%. `Cc1ccc2c(c1)c1ncn(CCC3=CCCCC3)c(=O)c1n2C` showed an inhibition of 1.2%. With `CC1(C)CC(=O)C2=C(C1)NCN(CCCN1CCOCC1)C2` the inhibition was 3%. With `c1ccc2c(NCC3CCCO3)nc(-c3ccncc3)nc2c1` (centres undefined) the inhibition was 3.1%. Work on `Cc1ccn2cc(C(=O)NC3CCN(Cc4ccccc4)CC3)nc2c1` yielded an inhibition of -6.8%. Work on `CCC(C)(C)n1nnnc1C(c1cccs1)N1CCN(Cc2ccccc2)CC1` (centres undefined) yielded an inhibition of -10%. `COc1ccc(NC(=O)CSc2nnc(-c3cccs3)n2Cc2ccco2)cc1OC` gave an inhibition of 3.1%. With `N#CNC1=NCN(CCc2ccccc2)CN1` the inhibition was 4.9%. Compound `C=CCN1C(=O)C(O)(CC(=O)c2ccc(Cl)cc2)c2ccccc21` (centres undefined) has an inhibition of 5.4%. `CCc1ccc(-c2nnn(Cc3nc4ccccc4s3)n2)cc1` gave an inhibition of 3%. In the case of `O=C1[C@@H]2C(Cc3ccc(O)cc3)NC3(C(=O)Nc4ccc(F)cc43)[C@@H]2C(=O)N1c1ccc(F)cc1` (some centres undefined), the inhibition is reported as 1.7%. Work on `COC(=O)c1ccccc1NC(=O)CN(Cc1ccccc1)S(C)(=O)=O` yielded an inhibition of 6%. `CCCc1nc2ccccc2c(C(=O)OCc2nnc(-c3cc(OC)c(OC)c(OC)c3)o2)c1CC` showed an inhibition of 1.2%. For `CCOC(=O)c1cc2occc2n1CC(=O)NC1CCC(C)CC1` (centres undefined), the inhibition was 5.1%. For `CCOc1cccc(=O)c2c(C)n(CC3CCCO3)c(C)c12` (centres undefined), the inhibition was -12.4%. Work on `O=C(NC1CC2CCCC(C1)N2C(=O)N1CCCCC1)C1CCCCC1` (centres undefined) yielded an inhibition of 4.8%. In the case of `CCOC(=O)C1C(=O)NC(N2CCN(c3ccccc3)CC2)=NC1c1ccco1` (centres undefined), the inhibition is reported as 2.1%. `CCN(Cc1cc2cc(C)ccc2[nH]c1=O)S(=O)(=O)c1ccccc1` was tested, and the inhibition was 6.4%. `O=C(NCCCCO)C(F)(F)C(F)(F)C(F)(F)C(=O)NCCCCO` was tested, and the inhibition was 4.2%. `Cc1cc(N2C(=O)C(=O)/C(=C(/O)c3ccccc3)C2c2cccc(Br)c2)no1` (centres undefined) showed an inhibition of 0.9%. `CN(c1nc2ccccc2n2c(-c3ccco3)nnc12)S(=O)(=O)c1ccccc1` was tested, and the inhibition was 4.7%. In the case of `CC(=O)c1cccc(NC(=O)N2CCCC2C(=O)NCCC(C)C)c1` (centres undefined), the inhibition is reported as 7.2%. Compound `Cc1ccc(F)cc1NC(=O)c1cccc(N(C)C)c1` has an inhibition of 5%. `CC1=C2C(=O)OC(c3ccoc3)C2(C)CCC1` (centres undefined) showed an inhibition of 0%. Compound `CCOC(=O)CSc1nnc(-c2ccco2)n1C` has an inhibition of 3%. `Cc1ccc(C(=O)OCC(=O)NCc2ccc3c(c2)OCO3)s1` gave an inhibition of 3.6%. Compound `Cc1ccc(S(=O)(=O)N2CCC(C(=O)OCC(=O)N3CC(=O)Nc4ccccc43)CC2)cc1` has an inhibition of 5.7%. For `CCCCCNC(=O)Cc1ccc(OC)cc1`, the inhibition was 2.1%. With `Cc1nc(NCc2ccccc2)c(C(N)=O)c2c1COC(C)(C)C2` the inhibition was 3%. `CC(=O)N(Cc1cccs1)C1CCOC(C)(C)C1` (centres undefined) gave an inhibition of 2.9%. Compound `CSc1nc(O)c(Cc2ccccc2)c(=O)[nH]1` has an inhibition of 0.9%. `CC(C)C(NC(=O)c1cccc(S(=O)(=O)N2CCOCC2)c1)C(=O)NCCc1ccccn1` (centres undefined) gave an inhibition of 4.3%. In the case of `CSCCC1NC2(C(=O)Nc3ccc(Cl)cc32)[C@@H]2C(=O)N(C3CCCC3)C(=O)[C@H]12` (some centres undefined), the inhibition is reported as 7.3%. In the case of `Cc1cnc(NC(=O)CSc2nnc(-c3ccc(Cl)cc3Cl)n2N)s1`, the inhibition is reported as -1.5%. With `COc1ccc(-c2c3c(=O)n(C)c(=O)n(C)c3cn2NC(C)=O)cc1` the inhibition was 3.2%. For `CCSC1=C(C#N)C(=O)n2c1cc1c2CCCC1`, the inhibition was 1.7%. Work on `Cc1cc(C(=O)N2CCN(c3ccccn3)CC2)c(C)o1` yielded an inhibition of 6%. `COc1cccc(-c2nnc(N(C)C(=O)c3ccno3)s2)c1` gave an inhibition of 2.3%. `CC(=O)N1CSCC1C(=O)O` (centres undefined) was tested, and the inhibition was 8.6%. Compound `COc1ccc(O)c(C=Nc2cc(C)on2)c1` has an inhibition of 5.7%. Compound `O=C1CSC(=O)N1CCOCCN1C(=O)CSC1=O` has an inhibition of 4.8%. With `COc1ccc(C2CC(c3ccc(C)cc3)Nc3nc(N)nn32)cc1` (centres undefined) the inhibition was 3.3%. With `CC1(C)CC(=O)C(C2=NC(C)(C)Cc3ccccc32)=C(O)C1` the inhibition was -1%. For `CCn1c(SCC(=O)NCc2ccco2)nnc1-c1ccc(N)cc1`, the inhibition was 0.2%. For `CCOc1cc(C)c(Cl)cc1S(=O)(=O)n1nnc2ccccc21`, the inhibition was 3.6%. Work on `CC1CCCN(C(=O)Cn2c(=O)oc3ccccc32)C1` (centres undefined) yielded an inhibition of 3.7%. In the case of `O=C(Nc1c(Cl)cccc1Cl)C1CCC1`, the inhibition is reported as 3.6%. `Cc1cc(C)nc(SCc2ccccc2C#N)n1` showed an inhibition of 1.7%. Compound `COc1ccccc1Nc1ncc(C(C)=O)c(C)n1` has an inhibition of 1.9%. In the case of `O=C(O)CN(Cc1ccco1)S(=O)(=O)c1ccccc1`, the inhibition is reported as 0%. `CCC(=O)Nc1ccc(C(=O)Nc2ccc3c(c2)C(=O)N(CC2CCCO2)C3=O)cc1` (centres undefined) gave an inhibition of 3.2%. In the case of `CCCc1cc(=O)n2[nH]c(SCc3ccccc3)nc2n1`, the inhibition is reported as 4.4%. In the case of `N#Cc1nc(-c2ccc(OCc3ccccc3)cc2)oc1NCCCN1CCOCC1`, the inhibition is reported as 4%. `O=S(=O)(NCc1cccnc1)c1ccc(Br)s1` showed an inhibition of 2.9%. In the case of `Cc1ccc(C(=O)N2CCN(C3CCCCC3)CC2)s1`, the inhibition is reported as 2.5%. `COC(=O)c1cc(NC(=O)CN2CCC(C(N)=O)(N3CCCCC3)CC2)cc(C(=O)OC)c1` was tested, and the inhibition was -6.8%. Work on `COc1cccc(NC(=O)c2ccccc2SC)c1` yielded an inhibition of 0.3%. In the case of `COC(=O)c1ccc2c(c1)S(=O)(=O)NC(=NCCCN1CCOCC1)S2`, the inhibition is reported as 3.7%. `O=C(c1ccco1)N(Cc1nc2ccccc2c(=O)[nH]1)C1CCCC1` was tested, and the inhibition was -5.2%. Compound `Cc1ccccc1OCCC(=O)Nc1c(C)n(C)n(-c2ccccc2)c1=O` has an inhibition of 0%. In the case of `Cc1cc(C)c(C(=O)CN2C(=O)CCC2=O)cc1C`, the inhibition is reported as 5%. In the case of `O=S(=O)(c1ccccc1)N(CC(O)CN1CCCCC1)c1ccccc1` (centres undefined), the inhibition is reported as -1.4%. `COC(=O)c1ccccc1NC(=O)c1ccccc1NS(C)(=O)=O` gave an inhibition of 8.2%. For `COC(=O)c1cc(Cl)c(NC(=O)c2ccco2)cc1OC`, the inhibition was -4.4%. `COc1cc(OC)cc(C(=O)Nc2ncc3c(n2)CC(C)(C)CC3=O)c1` gave an inhibition of 3.1%. Compound `CC1CCCCC1NC(=O)CSc1nnc(N)s1` (centres undefined) has an inhibition of 0%. `COc1ccc(CNC(=O)c2cc3c(=O)n4ccccc4nc3n(CC3CCCO3)c2=N)cc1` (centres undefined) gave an inhibition of 0.4%. For `COc1c(F)c(F)c(-c2csc(N)n2)c(F)c1F`, the inhibition was 1%. For `COC(=O)c1cccc(NC(=O)CSc2nc(C)cc(=O)[nH]2)c1`, the inhibition was 6.2%. Work on `CC(NCCO)C(=O)C12CC3CC(CC(C3)C1)C2` (centres undefined) yielded an inhibition of 6.7%. `CCn1nc(NC(=O)c2ccco2)c2cc3ccc(C)cc3nc21` gave an inhibition of 4.2%. With `COc1ccc(CNC2CCCCC2)cc1` the inhibition was 3.7%. Work on `CC(C)[C@H](NC(=O)Nc1ccc(S(N)(=O)=O)cc1)C(=O)O` yielded an inhibition of 4.9%. For `O=S(=O)(NCc1ccc2c(c1)OCO2)c1cccc2nsnc12`, the inhibition was 5.8%. `Cc1ccc(S(=O)(=O)N2CCOCC2)cc1C(=O)NCc1ccc(F)cc1` was tested, and the inhibition was 0%. For `O=C(NCC1CCCO1)C(C(=O)c1ccccc1)n1cc(Cl)ccc1=O` (centres undefined), the inhibition was 6.1%. In the case of `Cc1nnc(N(Cc2ccco2)C(=O)c2ccno2)s1`, the inhibition is reported as 1.8%. `O=C(Nc1ccc2c(c1)OCCO2)c1ccncc1` showed an inhibition of 3.7%. `CCOC(=O)c1sc(/N=C/Nc2nc(C)c(C(=O)OCC)s2)nc1C` gave an inhibition of 0%. With `COc1ccc(N(Cc2cc3cc(OC)ccc3[nH]c2=O)S(C)(=O)=O)cc1` the inhibition was 2.6%. `O=C(CSc1ncccn1)NCCc1ccccc1` showed an inhibition of 1.9%. In the case of `CC12CCC(C(=O)N(CCC#N)CCC#N)(CC1=O)C2(C)C` (centres undefined), the inhibition is reported as 5.5%. Compound `CNC(=O)CSc1nnc(CCc2ccccc2)n1-c1ccccc1` has an inhibition of -9%. For `O=C(CCCOc1ccccc1)Nc1cccc(C(=O)O)c1`, the inhibition was 7.6%.
